# Laboratory results: PubChem BioAssay AID2796 (The Scripps Research Institute Molecular Screening Center, 2010)
# Screen size: about 320,000 compounds; about 8,000 (2.5%) were called active. Rule as the data show it: active = activation above about 47%; inactive = the rest. For the sample, actives were picked, then their nearest neighbours and some compounds at random.
# Target: Aryl hydrocarbon receptor (Homo sapiens) (UniProt P35869)
# Assay: AHR activators, primary screen, cell-based, luminescence, luciferase reporter, human (AID 2796);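 also: 0% = vehicle wells and 100% = reference agonist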
# Settings: AHR-responsive luciferase reporter cells, at 5 µM, active compounds read high
# Aryl hydrocarbon receptor (Homo sapiens), sequence (P35869 whole entry, looked up): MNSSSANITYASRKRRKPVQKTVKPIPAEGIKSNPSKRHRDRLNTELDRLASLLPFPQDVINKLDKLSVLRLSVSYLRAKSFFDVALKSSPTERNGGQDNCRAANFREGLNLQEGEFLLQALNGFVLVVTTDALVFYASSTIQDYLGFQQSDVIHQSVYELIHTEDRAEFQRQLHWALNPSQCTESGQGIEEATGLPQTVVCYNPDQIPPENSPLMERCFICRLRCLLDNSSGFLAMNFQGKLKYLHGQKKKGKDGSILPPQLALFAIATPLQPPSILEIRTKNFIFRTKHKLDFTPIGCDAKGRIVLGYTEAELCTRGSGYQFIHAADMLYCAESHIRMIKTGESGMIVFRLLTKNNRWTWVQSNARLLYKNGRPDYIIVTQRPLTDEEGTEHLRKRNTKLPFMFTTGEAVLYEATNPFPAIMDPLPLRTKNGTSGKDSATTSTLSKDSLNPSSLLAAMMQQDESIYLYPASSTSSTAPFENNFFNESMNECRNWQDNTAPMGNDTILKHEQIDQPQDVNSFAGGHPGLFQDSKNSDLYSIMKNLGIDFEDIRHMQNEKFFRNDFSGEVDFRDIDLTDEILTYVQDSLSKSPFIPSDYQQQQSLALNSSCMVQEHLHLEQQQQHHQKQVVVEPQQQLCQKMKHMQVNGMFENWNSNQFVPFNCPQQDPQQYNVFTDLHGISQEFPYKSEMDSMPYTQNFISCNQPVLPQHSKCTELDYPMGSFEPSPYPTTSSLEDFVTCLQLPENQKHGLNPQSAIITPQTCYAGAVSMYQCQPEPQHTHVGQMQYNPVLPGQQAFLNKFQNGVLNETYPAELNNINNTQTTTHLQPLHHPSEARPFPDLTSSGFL
row,Compound,activation
1,COc1ccc(NC(=O)c2cn(CCC#N)nc2-c2ccc([N+](=O)[O-])cc2)cc1,0% (inactive)
2,c1ccc(CCN2CCC3(CC2)OCCO3)cc1,-0.2% (inactive)
3,COc1cc2nc(N3CCN(C(=O)[C@@H]4CCCO4)CC3)nc(N)c2cc1OC,5.62% (inactive)
4,CCOC(=O)CC1=C(C(=O)OCC)C2(C(=O)N1)C(C(=O)OC)=C(N)Oc1ccccc12 (stereo not given),10% (inactive)
5,CC1(C)C(c2ccccc2)=NC(c2cccnc2)=[N+]1[O-],1.07% (inactive)
6,O=C(NC(c1ccc(Cl)cc1)P(=O)(Oc1ccccc1)Oc1ccccc1)OCc1ccccc1 (stereo not given),1.2% (inactive)
7,COc1ccc2c(c1O)-c1cccc3c1[C@@H](C2)N(C)CC3,64.4% (active)
8,CCOC(=O)C1=C(C)OC(N)=C(C(=O)OC)C12C(=O)Nc1ccc(Br)cc12 (stereo not given),57% (active)
9,COC(=O)CN1C(=O)C2(C(C(=O)OC)=C(N)Oc3ccccc32)C2=C1CC(C)(C)CC2=O (stereo not given),2.04% (inactive)
10,Nc1ccc(C(=O)N/N=C2/CN3CCC2CC3)cc1,3.27% (inactive)
11,CN(C)CCN(CC1CCCN(Cc2ccccc2F)C1)C(=O)Cc1ccc(F)c(F)c1 (stereo not given),-0.87% (inactive)
12,COc1c(O)ccc2c1-c1c3c(cc4c1C(C2)N(C)CC4)OCO3 (stereo not given),4.84% (inactive)
13,CCOC(=O)C(O)(c1ccc(N=Cc2ccccc2O)c(C)c1)C(F)(F)F (stereo not given),-2.72% (inactive)
14,COC1=CC=C2[C@H]3Cc4ccc(OC)c5c4[C@@]2(CCN3C)C1O5 (stereo not given in full),-1.46% (inactive)
15,N[C@@H](Cc1c[nH]c2ccccc12)c1nnc(SCc2c(F)cccc2Cl)o1,60.4% (active)
